Source: PubChem (NMMLSC)
VLA-4 inh: inhibition in a human VLA-4 binding assay; P13612; VLA-4 expressing cells, ligand binding flow cytometry; inhibition, % (about 7 µM as worked out from the volumes in the protocol); 0.2% of 330,000 active; AID 2557; in the data active means inhibition above about 50%
LAP4 TOR yeast: modulators of TOR pathway LAP4-GFP in S. cerevisiae; S. cerevisiae LAP4-GFP multiplex, flow cytometry GFP, 3 h; median GFP as percent of DMSO wells; GFP response vs DMSO, % at 10 µM; 0.34% of 320,000 active;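 active means GFP response vs DMSO above a set limit, about the screen mean plus 3 SD, cut at about 150% in these data; inconclusive means under 70 cell events counted for the yeast strain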
MEP2-GFP yeast: modulators of TOR pathway MEP2-GFP in S. cerevisiae; S. cerevisiae MEP2-GFP strain, flow cytometry GFP, 3 h; 100% = DMSO control level; GFP response vs DMSO, % at 10 µM; 0.51% of 330,000 active;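 active means GFP response versus DMSO above a set limit, roughly screen mean plus 3 SD, cut at about 180% in these data; inconclusive means fewer than 70 cells counted for a yeast strain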;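 further: median GFP fluorescence of the barcode-gated MEP2-GFP cells per well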
RPL19A-GFP yeast: yeast TOR pathway RPL19A-GFP modulation | S. cerevisiae RPL19A-GFP strain, flow cytometry, 3 h; stronger effect = lower value | percent response vs DMSO, % at 10 µM | 0.3% of 330,000 active | AID 2025;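 active means percent response vs DMSO below 50%; inconclusive means fewer than 70 events counted for the yeast strain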;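 further: median channel GFP fluorescence of the barcoded RPL19A-GFP strain; ratio of sample median GFP to plate DMSO average so 100% = DMSO; lower means less RPL19A-GFP as with rapamycin TOR inhibition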
CIT2 TOR yeast: yeast TOR pathway CIT2-GFP modulation. GFP response vs DMSO, % at 10 µM. 0.065% of 320,000 active. S. cerevisiae CIT2-GFP strain, flow cytometry, 3 h; 100 means same as DMSO wells. AID 2029;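 active means GFP response relative to DMSO above a set limit, near the screen mean plus 3 SD, cut at about 150% in these data; inconclusive means Fewer than 70 cells measured for a yeast strain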;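 further: ratio of well median GFP fluorescence to mean of DMSO wells on the plate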
AGP1 TOR yeast: yeast TOR pathway AGP1-GFP modulation. S. cerevisiae AGP1-GFP multiplex flow cytometry, 3 h; GFP as percent of DMSO wells. AID 2066. 0.02% of 320,000 active. GFP response vs DMSO, % at 10 µM;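 active means GFP response relative to DMSO above a set limit, near screen average plus 3 SD, cut at about 150% in these data; inconclusive means fewer than 70 cells counted for the yeast strain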;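 further: median GFP channel fluorescence of the gated AGP1 strain per well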
The depositor's hits bear a star; ? = inconclusive; / = not tested or not shown; [ ] = dose if it differs, or a comment. Shown are actives, neighbours in structure and some others; about 1.1% of the full set was active somewhere.

SMILES | VLA-4 inh | LAP4 TOR yeast | MEP2-GFP yeast | RPL19A-GFP yeast | CIT2 TOR yeast | AGP1 TOR yeast
O=C(COc1cc2oc(=O)cc(-c3ccccc3)c2cc1Cl)NC(Cc1c[nH]c2ccc(O)cc12)C(=O)O (centres undefined) | 5 | 111 | 98 | 95 | 101 | 108
COc1ccc(OCc2nnc(SCC(=O)N3CCCc4ccccc43)n2-c2ccc(C)cc2)cc1 | -6 | 96 | 214*[may fluoresce violet] | 66 | ? | 21
Cc1ccc(Nc2nc(N)nc(CN3CCN(c4ccccc4F)CC3)n2)cc1 | 26 | 108 | 108 | 100 | 96 | 102
O=C(Cc1ccc(Cl)cc1)Nc1ccc(Br)cn1 | -40 | 111 | 187* | 71 | 83 | 26
N#CC1=C(N)OC2=C(CC/C2=C\c2ccccc2Cl)C1c1ccccc1Cl (centres undefined) | 0 | 97 | 105 | 109 | 98 | 98
CCN(CC)CCN1C(=O)/C(=C\c2ccc(Cl)c([N+](=O)[O-])c2)SC1=Nc1ccc(OC)cc1 | 29 | 78 | 197*[may fluoresce violet] | 53 | ? | ?
CC1CCCC(C)N1C(=O)COC(=O)c1n[nH]c(=O)c2ccccc12 (centres undefined) | 19 | 91 | 99 | 103 | 119 | 78
CCOC(=O)N1CCN(C(=O)c2ccc3c(c2)N(Cc2cc(C)ccc2C)C(=O)c2ccccc2S3=O)CC1 (centres undefined) | 2 | 110 | 102 | 103 | 112 | 104
O=C(c1ccc([N+](=O)[O-])o1)N1CCN(c2nc3c(Cl)cccc3s2)CC1 | 7 | 128 | 95 | 95 | 95 | 102
CC1CCC(NC(=S)NCCN(C)C)CC1 (centres undefined) | -6 | 97 | 100 | 98 | 102 | 101
Cc1cccn2c(=O)c3cc(C(=O)NCc4ccco4)c(=N)n(CCc4ccccc4)c3nc12 | / | 97 | 126 | 83 | 92 | 29
CN1Cc2sc(NC(=S)NC(=O)c3ccccc3)c(C#N)c2CC1(C)C | -158 | 155* | 157 | 106 | 161* | 110
CCOC(=O)Cn1c2c(c(=N)c3ccccc31)CCC2 | 6 | 98 | 229*[may fluoresce violet] | 55 | ? | /
Cc1ccc(NC(=O)c2cc(NC(=O)c3ccco3)ccc2N2CCCCC2)cc1 | -5 | 90 | 371*[may fluoresce violet] | 27*[may fluoresce violet] | ? | ?
O=S(=O)(Nc1cccc(-c2ccc(N3CCCCCC3)nn2)c1)c1ccccc1F | 2 | 79 | 117 | 47* | 99 | 15
Cn1c(=O)c2c(ncn2CCOc2ccc(Br)cc2)n(C)c1=O | 3 | 88 | 109 | 96 | 109 | 101
CC(=O)Nc1ccc(NC(=O)CSc2nnnn2-c2ccc(F)cc2)cc1 | 0 | 78 | 194*[may fluoresce violet] | 59 | ? | 15
O=C(Nc1ccc2c(c1)OCO2)c1ccc([N+](=O)[O-])cc1[N+](=O)[O-] | 0 | 99 | 220*[may fluoresce violet] | 65 | ? | 23
Cc1ccc(NC(=O)NNC(=O)C2CC(c3cccs3)=NO2)cc1 (centres undefined) | 3 | 103 | 112 | 95 | 150*[may fluoresce green] | 112
CCN(c1ccccc1)S(=O)(=O)c1nnc(NC(=O)C(C)C)s1 | 8 | 60 | 338*[may fluoresce violet] | 22*[may fluoresce violet] | ? | ?
COc1cccc(OC)c1OCCCCCCN1CCN(C)CC1 | 16 | 94 | 108 | 104 | 107 | 102
CCOC(=O)C1(CCOc2ccccc2)CCN(Cc2cccc(OC)c2O)CC1 | 7 | 86 | 103 | 94 | 93 | 89
Cc1ccc(NC(=O)COC(=O)C2=NN(c3ccccc3)C(=O)CC2)c(Br)c1 | 9 | 100 | 101 | 95 | 97 | 98
O=C(NCc1ccncc1)C12CC3CC(CC(Cl)(C3)C1)C2 | -9 | 145 | 225* | 91 | 84 | 96
N#CC1(C#N)COC23CCCCC2C1(C#N)C(=N)O3 (centres undefined) | 20 | 99 | 105 | 98 | 99 | 92
Cc1ccccc1NC(=O)COC(=O)c1cc(=O)c2ccccc2o1 | -34 | 117 | 151 | 115 | 159* | 103
Cc1ccc(C)c(NC(=S)N2CCC(NC(=O)c3ccco3)CC2)c1 | 7 | 87 | 105 | 106 | 102 | 103
Cc1ccc(C(=O)c2c3ccccc3[n+]([O-])n2CCC(=O)O)cc1 | -10 | 107 | 102 | 98 | 95 | 103
CC(Oc1ccc(Cl)cc1)C(=O)Nc1ccc(S(=O)(=O)N2CCOCC2)cc1 (centres undefined) | 1 | 93 | 275*[may fluoresce violet] | 58 | ? | 26
O=C(Nc1cccnc1Cl)c1cccnc1Cl | -4 | 87 | 93 | 94 | 88 | 87
